Unmarked numbers belong to inactive results.
These compounds were tested on Vero E6 infected with SARS-CoV-2 (assay: SARS-CoV-2 infection rate relative to infected DMSO; higher = more infection, active = 60 or less). Settings: 24 h.

Structure (SMILES) | SARS-CoV-2 infection rate
O=C(CCBr)N1CCN(C(=O)CCBr)CC1 [pipobroman] (10 µM) | 98.5%
CCOc1ccc2nc(S(N)(=O)=O)sc2c1 [ethoxzolamide] (10 µM) | 97.5%
O=C(Nc1cccc(C(F)(F)F)c1)Nc1ccc(Br)cc1-c1nnn[nH]1 (10 µM) | 108%
C=C(NC(=O)C(=C)NC(=O)c1csc(C2=N[C@@H]3c4csc(n4)[C@H]4NC(=O)c5csc(n5)[C@H]([C@](C)(O)[C@@H](C)O)NC(=O)[C@H]5CSC(=N5)/C(=C/C)NC(=O)[C@H]([C@@H](C)O)NC(=O)c5csc(n5)[C@]3(CC2)NC(=O)[C@H](C)NC(=O)C(=C)NC(=O)[C@H](C)NC(=O)[C@H]([C@@H](C)CC)N[C@@H]2C=Cc3c([C@H](C)O)cc(nc3[C@H]2O)C(=O)O[C@@H]4C)n1)C(N)=O [thiostrepton] (10 µM) | 92.5%
CNc1cc2c(Nc3cccc(Br)c3)ncnc2cn1 (10 µM) | 112%
CCC(=O)O[C@]1(C(=O)CCl)[C@@H](C)C[C@H]2[C@@H]3C[C@H](F)C4=CC(=O)C=C[C@]4(C)[C@@]3(F)[C@@H](O)C[C@@]21C [halobetasol-propionate] (10 µM) | 106%
O=C(Cc1ccc(-c2ccccc2)cc1)Nc1ccccn1 [difenpiramide] (10 µM) | 62%
CC(C)[C@H](N)C(=O)OCCOCn1cnc2c(=O)nc(N)[nH]c21 [valaciclovir] (10 µM) | 116%
COc1ccc(/C=C\c2cc(OC)c(OC)c(OC)c2)cc1OP(=O)(O)O [fosbretabulin] (0.833333 µM) | 112%
Cc1ccc(C(=O)NCCCCCC(=O)Nc2ccccc2N)cc1 (0.833333 µM) | 120%
Cc1cc(C)cc(NC(=O)Cc2ccc(OC(C)(C)C(=O)O)cc2)c1 [efaproxiral] (10 µM) | 107%
CC(NCCc1ccc(O)cc1)C(O)c1ccc(O)cc1 (stereo not given) [ritodrine] (10 µM) | 96%
O=c1[nH]c2ccccc2n1C1CCN(CCOc2ccccc2)CC1 [oxiperomide] (0.833333 µM) | 104%
O=C(O)/C=C/c1ccc(O)c(O)c1 [caffeic-acid] (10 µM) | 110%
CC(=O)c1cnc2ccc(-c3cc(Cl)c(O)c(Cl)c3)nc2c1N[C@H]1CC[C@H](CN(C)C)CC1 (0.833333 µM) | 96%
OC(CCCN1CCN(c2ncc(F)cn2)CC1)c1ccc(F)cc1 (stereo not given) (10 µM) | 108%
C[C@H](CCC(=O)O)[C@H]1CC[C@H]2[C@@H]3[C@@H](O)C[C@@H]4C[C@H](O)CC[C@]4(C)[C@H]3CC[C@]12C [ursodiol] (10 µM) | 106%
Cc1ccc(NC2=CC(=O)c3sc(C)nc3C2=O)cc1 [ryuvidine] (0.833333 µM) | 104%
CC1CC(OC(=O)C(O)c2ccccc2)CC(C)(C)C1 (stereo not given) [cyclandelate] (10 µM) | 98%
Nc1nc(N)c(N=O)c(OCC2CCCCC2)n1 (10 µM) | 54.5% (active)

Structure (SMILES) | SARS-CoV-2 infection rate
COC(=O)CCc1ccc(OCC(O)CNC(C)C)cc1 (stereo not given) [esmolol] (10 µM) | 116%
CO/N=C1\C[C@]2(C[C@@H]3C[C@@H](C/C=C(\C)C[C@@H](C)/C=C/C=C4\CO[C@@H]5[C@H](O)C(C)=C[C@@H](C(=O)O3)[C@]45O)O2)O[C@H](/C(C)=C/C(C)C)[C@H]1C [moxidectin] (10 µM) | 98.5%
C=C1/C(=C\C=C2/CCC[C@]3(C)[C@@H]([C@H](C)CCCC(C)(C)O)CC[C@@H]23)C[C@@H](O)C[C@@H]1O [calcitriol] (10 µM) | 108%
O=C(O)CCCC[C@@H]1SC[C@@H]2NC(=O)N[C@@H]21 [biotin] (10 µM) | 108%
NCc1ccc(S(N)(=O)=O)cc1 [mafenide] (10 µM) | 91%
Cc1cc(C)c(N)c(C#Cc2cccc(F)c2)n1 (10 µM) | 97.5%
CN1CCN2c3c(cccc31)[C@@H]1CN(CCCC(=O)c3ccc(F)cc3)CC[C@@H]12 [lumateperone] (10 µM) | 86%
COc1cc2c(c(OC)c1OC)-c1c(cc3c(c1OC)OCO3)C[C@H](C)[C@@](C)(O)C2 [schisandrol-B] (10 µM) | 106%
C1CCC(NC2CCCCC2)CC1 [dicyclohexylamine] (10 µM) | 114%
NCCCC(O)(P(=O)(O)O)P(=O)(O)O [alendronate] (10 µM) | 110%
Cc1cc(Nc2ncnc3ccc(-c4ccc(CNCCS(C)(=O)=O)o4)cc23)ccc1Oc1ccn2ncnc2c1 [HER2-Inhibitor-1] (10 µM) | 95%
CNC(=O)Oc1cccc2ccccc12 [carbaril] (10 µM) | 101%
C[C@H](CCC(=O)O)[C@H]1CC[C@H]2[C@@H]3C(=O)C[C@@H]4CC(=O)CC[C@]4(C)[C@H]3CC(=O)[C@]12C [dehydrocholate-acid] (10 µM) | 94.8%
CN1CCN(Cc2ccc(-c3cnc4[nH]cc(-c5ccc6[nH]ccc6c5)c4c3)cc2)CC1 (0.833333 µM) | 61%
CCC(=O)OCC(=O)[C@@]1(OC(=O)CC)[C@@H](C)C[C@H]2[C@@H]3CCC4=CC(=O)C=C[C@]4(C)[C@@]3(Cl)[C@@H](O)C[C@@]21C [beclomethasone-dipropionate] (10 µM) | 105%
CCc1[nH]c(=O)[nH]c1C(=O)c1ccncc1 [piroximone] (10 µM) | 100%
COc1ccc(OC)c(C(O)C(C)N)c1 (stereo not given) [methoxamine] (10 µM) | 108%
COc1cc2c(cc1OC)[C@@]13CCN4CC5=CCO[C@H]6CC(=O)N2[C@H]1[C@H]6[C@H]5C[C@H]43 [brucine] (10 µM) | 105%
O=C(Nc1ccc(C(F)(F)F)cn1)N1CCN(c2ncccc2C(F)(F)F)CC1 (10 µM) | 93.5%
Cc1sc2c(c1C)C(c1ccc(Cl)cc1)=N[C@@H](CC(=O)Nc1ccc(O)cc1)c1nnc(C)n1-2 (10 µM) | 114%

Reference: the supplement of paper PMC13380429
